Measured values published in PubChem BioAssay (NCATS).
Records with an inconclusive call do not appear. Where a call stands in place of a potency, no number is given. Activity calls are given as the source filed them. Unless noted, the call rests on the fitted dose curve; in most records, active means well fitted curve in the direction sought with a large enough effect; inconclusive means small, poorly fitted or top-dose-only effect, or another doubt; inactive means no such curve, though single readings can be large; an effect the other way counts as inactive or inconclusive.

Key:
[1] = Nrf2 qHTS screen for inhibitors: Validation (AID 493153; active means well fitted inhibition curve with a large enough effect in the main read-out, with a control signal flat, not every such curve was filed as active; further: potency means the concentration at half of the fitted maximal effect); details: Potency: luciferase luminescence; viability change: measured here: cytotoxicity max response
Procedure, shortened: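 A549 cells carrying an ARE-driven firefly luciferase reporter, in 5% FBS OPTI-MEM, were treated with compounds in concentration-response for 18-24 h at 37°C. Viability was read by CellTiter-Fluor fluorescence, then Nrf2 activity by luciferase luminescence.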

[2] = qHTS for Inhibitors of Cell Surface uPA Generation: Validation Assay (AID 493164);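 further: RAW 264.7 macrophage cells exposed to compound for 18 h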
Procedure, shortened: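 RAW 264.7, 4000 cells/well, o/n plating; cpd 7-pt 1:5 dilution 2.45 nM–38.3 uM final; 18 h, 37 C/5% CO2; ATP-Lite, 5 s luminescence exposure.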

[3] = biological target: Galactokinase (Homo sapiens) (UniProt P51570); experiment: qHTS Validation Assay for Inhibitors of Human Galactokinase (GALK) (AID 493189)
Procedure, shortened: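 Enzyme activity is inferred from ATP consumption: human GALK phosphorylates galactose (100 uM) using 35 uM ATP for 1 h at room temperature, and luciferase-based Kinase-Glo Plus reports unconsumed ATP.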

[4] = biological target: Peptidyl-prolyl cis-trans isomerase NIMA-interacting 1 (Homo sapiens) (UniProt Q13526); experiment: qHTS Validation Assay to Find Inhibitors of Pin1 (AID 504536; active means well fitted inhibition curve with a large enough effect in the polarisation, with a control signal flat, not every such curve was filed as active; the % refers to the polarisation)
Procedure, shortened: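 Fluorescence polarization competition: compounds (titration) displace HiFluor-488-labeled Pin1-1b peptide from Pin1 (0.3 uM final) in pH 7.5 HEPES buffer with DTT, 10 min at room temperature; %Activity normalized to no-enzyme wells, curves fitted.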

[5] = biological target: Phosphoglycerate kinase, glycosomal (Trypanosoma brucei brucei) (UniProt P07378); experiment: qHTS Validation Assay to Find Inhibitors of Phosphoglycerate Kinase (AID 504547)
Procedure, shortened: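 Inhibition of the enzyme is judged by a Kinase-Glo Plus luminescent signal following a one-hour incubation at room temperature. Because 1,3-BPG is unstable, it is made in situ by GAPDH at 100nM final; no-PGK wells define the baseline.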

[6] = biological target: phosphoglycerate mutase (Leishmania major) (UniProt Q4Q090); experiment: qHTS Validation Assay to Find Inhibitors of Phosphoglycerate Mutase (AID 504548); details: Potency: inhibition qHTS;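 further: end-point luminescence from Kinase-GloPlus after the PGAM reaction; series mostly up to about 58 µM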
Procedure, shortened: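 Inhibition of L. major PGAM was assessed by Kinase-GloPlus luminescence following a 45-minute room-temperature reaction with enzyme at 1.25nM final.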

[7] = biological target: Ubiquitin carboxyl-terminal hydrolase 1 (Homo sapiens) (UniProt O94782); experiment: Inhibitors of USP1/UAF1: Pilot qHTS (AID 504865);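 further: rhodamine fluorescence freed from ubiquitin-rhodamine substrate followed over time; top concentration of the series differs between compounds; nearly all actives have a fitted effect of over 35% in size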
Procedure, shortened: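 Enzyme-free wells gave the negative control, while test wells held 1nM USP1/UAF1 preincubated with compound for 15 min at room temperature. Ub-Rho at 150nM final started the reaction, and fluorescence at 480/540 nm was recorded kinetically.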

[8] = qHTS for Inhibitors of ATXN expression: Validation (AID 588378); further: nearly all actives have a fitted effect of over 75% in size; further: potency means the concentration at half of the fitted maximal effect
Procedure, shortened: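 After a 2 h attachment and 24 h compound incubation, HEK293-ATXN2-FFLuc wells are read for fluorescence at 405 nm excitation/525 nm emission as a viability measure, then for Bright-Glo luminescence reflecting ATXN2 expression.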

[9] = qHTS for Inhibitors of ATXN expression: Validation of Cytotoxic Assay (AID 588349); further: potency means the concentration at half of the fitted maximal effect
Procedure, shortened: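 HEK293 cells were dosed with titrated compounds for 72 hr at 37 degrees C. Viability was read by CellTiter Glo luminescence, with intracellular ATP as the marker of cell survival.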

[10] = Validation screen for small molecules that induce DNA re-replication in SW480 colon adenocarcinoma cells (AID 504364)
Procedure, shortened: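 SW480 cells seeded at 250 per well were exposed to compound or DMSO for 48 hr at 37 C, 5% CO2, then stained with Hoechst for 40 min. DNA content per nucleus was imaged (405 nm ex, 500-530 nm em).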

phosphoglycerate mutase (Leishmania major), sequence (Q4Q090 1-553): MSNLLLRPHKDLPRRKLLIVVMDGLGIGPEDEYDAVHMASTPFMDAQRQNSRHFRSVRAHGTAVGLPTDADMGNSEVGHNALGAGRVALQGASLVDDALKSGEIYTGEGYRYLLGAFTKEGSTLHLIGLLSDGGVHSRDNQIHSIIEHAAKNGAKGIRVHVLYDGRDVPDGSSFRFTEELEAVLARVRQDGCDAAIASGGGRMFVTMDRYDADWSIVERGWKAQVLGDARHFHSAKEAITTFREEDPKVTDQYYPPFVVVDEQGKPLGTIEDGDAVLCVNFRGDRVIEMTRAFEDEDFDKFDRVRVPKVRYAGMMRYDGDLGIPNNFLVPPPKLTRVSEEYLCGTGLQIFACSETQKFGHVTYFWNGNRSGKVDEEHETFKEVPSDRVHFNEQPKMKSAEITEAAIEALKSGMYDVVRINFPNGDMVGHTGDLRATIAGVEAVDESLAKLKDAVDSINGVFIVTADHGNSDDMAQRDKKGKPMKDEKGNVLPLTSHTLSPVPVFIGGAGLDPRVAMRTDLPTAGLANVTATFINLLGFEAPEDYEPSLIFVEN
Peptidyl-prolyl cis-trans isomerase NIMA-interacting 1 (Homo sapiens), sequence (Q13526 whole entry, looked up): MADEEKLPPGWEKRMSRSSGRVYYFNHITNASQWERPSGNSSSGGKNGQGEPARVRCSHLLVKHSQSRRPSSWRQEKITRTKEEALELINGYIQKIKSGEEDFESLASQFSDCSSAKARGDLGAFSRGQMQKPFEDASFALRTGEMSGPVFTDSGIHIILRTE
Galactokinase (Homo sapiens), sequence (P51570 whole entry, looked up): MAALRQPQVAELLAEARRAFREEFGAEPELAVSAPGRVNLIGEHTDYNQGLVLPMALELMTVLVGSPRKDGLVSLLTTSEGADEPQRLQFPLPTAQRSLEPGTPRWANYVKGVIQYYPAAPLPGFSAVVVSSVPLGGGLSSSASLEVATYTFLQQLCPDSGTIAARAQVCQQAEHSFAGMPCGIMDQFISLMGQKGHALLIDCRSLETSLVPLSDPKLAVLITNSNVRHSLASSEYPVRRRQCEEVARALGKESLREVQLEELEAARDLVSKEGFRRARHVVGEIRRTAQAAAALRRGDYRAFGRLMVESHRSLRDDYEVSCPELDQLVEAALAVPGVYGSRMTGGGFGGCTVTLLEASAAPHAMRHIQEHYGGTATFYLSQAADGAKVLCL
Phosphoglycerate kinase, glycosomal (Trypanosoma brucei brucei), sequence (P07378 whole entry, looked up): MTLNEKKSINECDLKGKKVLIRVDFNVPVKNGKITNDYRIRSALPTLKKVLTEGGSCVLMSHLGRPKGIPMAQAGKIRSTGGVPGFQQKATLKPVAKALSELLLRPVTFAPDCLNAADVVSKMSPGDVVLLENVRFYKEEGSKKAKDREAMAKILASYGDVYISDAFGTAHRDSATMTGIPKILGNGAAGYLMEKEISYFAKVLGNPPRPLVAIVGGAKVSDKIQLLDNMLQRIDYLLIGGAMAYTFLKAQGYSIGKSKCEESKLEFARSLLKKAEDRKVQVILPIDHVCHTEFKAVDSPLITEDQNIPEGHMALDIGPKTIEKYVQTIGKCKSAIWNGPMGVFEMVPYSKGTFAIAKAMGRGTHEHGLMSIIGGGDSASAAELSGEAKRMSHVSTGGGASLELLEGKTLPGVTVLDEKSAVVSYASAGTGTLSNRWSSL
Ubiquitin carboxyl-terminal hydrolase 1 (Homo sapiens), sequence (O94782 whole entry, looked up): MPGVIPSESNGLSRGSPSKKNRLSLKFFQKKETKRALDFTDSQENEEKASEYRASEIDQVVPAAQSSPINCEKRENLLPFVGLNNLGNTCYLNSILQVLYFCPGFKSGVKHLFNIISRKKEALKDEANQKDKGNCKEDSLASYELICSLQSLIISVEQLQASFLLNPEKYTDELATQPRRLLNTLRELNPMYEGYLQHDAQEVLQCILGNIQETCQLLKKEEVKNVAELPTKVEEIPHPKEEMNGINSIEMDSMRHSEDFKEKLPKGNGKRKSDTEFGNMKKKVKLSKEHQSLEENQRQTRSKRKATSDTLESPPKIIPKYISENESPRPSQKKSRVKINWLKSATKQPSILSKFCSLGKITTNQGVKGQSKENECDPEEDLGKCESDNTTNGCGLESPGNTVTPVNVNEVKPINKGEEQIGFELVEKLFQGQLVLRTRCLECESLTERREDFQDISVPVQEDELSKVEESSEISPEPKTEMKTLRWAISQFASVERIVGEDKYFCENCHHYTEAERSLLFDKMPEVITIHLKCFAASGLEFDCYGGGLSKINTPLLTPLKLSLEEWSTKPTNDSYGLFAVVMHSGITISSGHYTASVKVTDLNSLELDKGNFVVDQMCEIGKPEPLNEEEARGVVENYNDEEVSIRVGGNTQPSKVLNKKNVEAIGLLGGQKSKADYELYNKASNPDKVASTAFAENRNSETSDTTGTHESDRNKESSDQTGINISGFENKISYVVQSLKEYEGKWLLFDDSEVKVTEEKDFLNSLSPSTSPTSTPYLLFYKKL

SMILES	Potency [1]	viability change [1]	outcome [2]	Potency [3]	Potency [4]	Potency [5]	Potency [6]	Potency [7]	Potency [8]	Potency [9]	Potency [10]
N[C@H](C(=O)O)[C@H]1C[C@@H]1C(=O)O	inactive	2.9%	inactive	inactive	inactive	inactive	inactive	inactive	inactive	–	–
O=C(OCCN1CCOCC1)C1(c2ccccc2)CCCCC1	inactive	-0.582%	inactive	inactive	–	inactive	inactive	inactive	inactive	inactive	–
O[Si](CCCN1CCCCC1)(c1ccc(F)cc1)C1CCCCC1 (stereo not given)	inactive	-4.41%	inactive	inactive	inactive	inactive	inactive	inactive	–	–	–
O=C1C2C=CC=CC2=NC(=S)N1CCN1CCC(=C(c2ccc(F)cc2)c2ccc(F)cc2)CC1 (stereo not given)	inactive	6.28%	inactive	inactive	inactive	inactive	inactive	inactive	inactive	inactive	–
Nc1ccc(CCNc2ncnc3c2ncn3C2OC(CO)C(O)C2O)cc1 (stereo not given)	inactive	5.22%	inactive	inactive	inactive	inactive	–	inactive	inactive	inactive	–
NC(=Nc1ccccc1)NC(=O)c1nc(Cl)c(N)nc1N	inactive	-16.8%	inactive	inactive	inactive	inactive	inactive	inactive	inactive	–	–
Oc1cc2c(cc1O)C(c1ccccc1)CNCC2 (stereo not given)	inactive	-2.55%	inactive	inactive	inactive	inactive	inactive	inactive	inactive	inactive	–
COc1cc(CNC(=O)CCCCCCC(C)C)ccc1O	inactive	-9.77%	inactive	inactive	inactive	inactive	inactive	–	inactive	–	–
C=CCN1CCc2cc(O)c(O)cc2C(c2ccccc2)C1 (stereo not given)	inactive	-2.64%	inactive	inactive	inactive	inactive	inactive	inactive	–	–	–
Cc1ccc([N+](=O)[O-])cc1S(=O)(=O)N(C)C	inactive	3.59%	inactive	inactive	inactive	inactive	inactive	inactive	inactive	inactive	–
COC(=O)C(C)(N)Cc1ccc(O)cc1 (stereo not given)	inactive	-3.06%	inactive	inactive	inactive	inactive	–	inactive	inactive	inactive	–
Cn1c(=O)c2c(nc(/C=C/c3cccc(Cl)c3)n2C)n(C)c1=O	inactive	3.93%	inactive	inactive	–	inactive	–	–	inactive	inactive	inactive
O=c1onc2cnc3ccccc3n12	inactive	-4.79%	inactive	inactive	inactive	inactive	inactive	inactive	inactive	inactive	–
c1ccc2nc(C3=NCCN3)ccc2c1	inactive	1.31%	inactive	inactive	inactive	inactive	inactive	inactive	inactive	inactive	–
Cn1c(=O)c2[nH]c(C3CCCC3)nc2n(C)c1=O	inactive	1.08%	inactive	inactive	inactive	inactive	inactive	inactive	inactive	–	–
CC(N)(Cc1ccc(O)c(O)c1)C(=O)O (stereo not given)	inactive	-0.588%	inactive	inactive	inactive	–	–	inactive	inactive	–	–
CC(C)NC[C@H](O)COc1ccc(CC(N)=O)cc1	inactive	-0.176%	inactive	inactive	inactive	inactive	inactive	inactive	inactive	inactive	–
O=C(O)c1cccnc1C(=O)O	inactive	1.3%	inactive	inactive	inactive	inactive	inactive	inactive	inactive	inactive	–
CCCCOc1cc(CC2CNC(=O)N2)ccc1OC (stereo not given)	inactive	4.87%	inactive	inactive	inactive	inactive	inactive	inactive	inactive	–	–
CC[C@@H]1Cc2cc(O)ccc2C2=C1c1ccc(O)cc1C[C@H]2CC	inactive	1.92%	inactive	inactive	inactive	inactive	inactive	inactive	15.8 µM (active)	22.4 µM (active)	–
C[C@H](NC(=O)/C(C#N)=C/c1ccc(O)c(O)c1)c1ccccc1	inactive	-7.12%	inactive	inactive	inactive	inactive	inactive	inactive	–	–	–
CCCn1c(=O)c2[nH]c(C3CCCC3)nc2n(CCC)c1=O	inactive	-6.17%	inactive	inactive	inactive	inactive	inactive	inactive	inactive	–	–
Nc1ncnc2c1ncn2C1CCCO1 (stereo not given)	inactive	12.1%	inactive	inactive	–	inactive	inactive	inactive	inactive	inactive	–
COC(=O)[C@H](NC(=O)c1cc(-c2ccccc2)nc2ccccc12)c1ccccc1	inactive	-11.1%	inactive	inactive	–	inactive	inactive	inactive	inactive	–	–
C[C@H]1CC2C3CCC4=CC(=O)C=C[C@]4(C)[C@@]3(Cl)[C@@H](O)C[C@]2(C)[C@@]1(O)C(=O)CO (stereo not given in full)	0.0164 µM (active)	4.17%	inactive	–	inactive	inactive	inactive	inactive	inactive	inactive	–
